High-throughput results deposited in PubChem by Broad Institute.
MITF TRPM1 inh: reduces MITF-dependent TRPM1 promoter luciferase signal | SK-MEL-5 TRPM1 promoter luciferase, 24 h | inhibition, % at 12.5 µM | 330,000 tested, 0.83% active | AID 488899;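 active means mean inhibition across replicates of 60% or more, whatever share of single replicates reaches that level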
Wnt act: activates Wnt/beta-catenin signaling in a reporter cell assay; activator, plate reader; activation, % at 9.35 µM; 300,000 tested, 1.2% active; AID 743398; in the data active means activation above about 30%, passing the limit was not always enough;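 further: 0% = neutral control wells and 100% = positive control wells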
EBV LMP1 NFkB: Epstein-Barr LMP1 NF-kappaB reporter inhibition | inhibition, % at 12.5 µM | 350,000 tested, 0.69% active | LMP1-induced NF-kappaB luciferase reporter cells, luminescence; in the data active means inhibition above about 41%;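 further: 0% = neutral control wells and 100% = reference inhibitor control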
Statin myotox sup: suppressors of simvastatin-induced myotoxicity in C2C12 myotubes. rescue of ATP level, % at 7.49 µM. 330,000 tested, 0.78% active. ATP luminescence, 48 h; scaled: DMSO 0, geranylgeraniol control 100;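 active means mean ATP rescue above about 67%, or every replicate alone reaching that limit, limit read from the data, passing the limit was not always enough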;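 further: myotubes were challenged with 10 µM simvastatin during compound exposure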
MITF act: increases MITF-driven TRPM1 promoter luciferase signal; activation, % at 12.5 µM; SK-MEL-5 TRPM1-promoter luciferase, 24 h; % of positive control, neutral wells = 0; 300,000 tested, 0.75% active; AID 588334;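 active means mean activation of at least 80% with every replicate also reaching 80%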;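 further: 0% = neutral control wells and 100% = parthenolide positive control wells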
esBAF inh: inhibitors of esBAF chromatin remodeling in mouse ES cells | 350,000 tested, 2% active | reporter increase, % at 12.5 µM | Bmi1-luciferase knock-in reporter, 24 h; 100% = twice the neutral-well signal; in the data active means activation above about 40%;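 further: 0% = median of the plate's neutral control wells and 100% = double that signal; a rise in the Bmi1 reporter signal indicates esBAF inhibition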
Active calls of the source: *; ? = inconclusive; · = no result shown. Shown are actives, neighbours in structure and some others; about 4% of the full set was active somewhere.

SMILES | MITF TRPM1 inh | Wnt act | EBV LMP1 NFkB | Statin myotox sup | MITF act | esBAF inh
Cc1cccc(-c2ncc(S(=O)(=O)C(C)(C)C)c(N)n2)c1 | -90.0 | 34.6* | -22.5 | -25.4 | 93.8* | 67.7*
Cc1nc(NC(=O)c2ccccc2)sc1C | -47.6 | 4.0 | -23.8 | -6.6 | · | 6.0
Cc1c(C(=O)Nc2ccc3c(c2)OCO3)oc2ccccc12 | -39.7 | 26.6 | -61.7 | -17.3 | 42.2 | 50.1*
COc1ccc(C2CC(c3ccccc3)n3nnnc3N2)cc1 (stereo not drawn) | 3.0 | · | -15.5 | -2.8 | -1.2 | 2.8
Nc1ccc2cc3[nH]c4cc(N)ccc4c3nc2c1 | 82.6* | 5.0 | 62.3* | -83.4 | -81.6 | -80.7
CCc1cc2c(SCc3nc4sc(C(C)=O)c(C)c4c(=O)[nH]3)ncnc2s1 | -2.6 | -0.5 | 2.0 | · | 5.7 | ·
Nc1c(C(=O)Nc2nc3ccccc3s2)sc2nc(-c3cccs3)ccc12 | ? | 1.8 | 1.7 | -349.1 | -67.0 | -13.0
CCCCCCC(=O)N(O)C1CC(=O)N(c2ccc(C)cc2)C1=O (stereo not drawn) | 15.5 | 7.2 | 51.4* | -12.2 | -13.0 | -9.6
COc1ccc(NC(=S)Nc2ccc3snnc3c2)cc1 | -53.8 | 3.7 | -12.5 | -1.8 | 51.3 | 29.8
COc1ccc2c([N+](=O)[O-])c(N3CCCC3)[nH]c2c1 | 0.2 | 0.7 | 1.0 | -12.1 | 1.3 | 7.8
COc1cc(C(=O)Oc2c(CN3CCOCC3)cc(Cl)c3cccnc23)cc(OC)c1OC | 68.9* | · | 35.3 | 15.6 | -66.3 | -31.1
CCN1C=CC(=C2C(=O)c3ccccc3C2=O)C=C1 | 99.6* | · | 90.2* | -53.7 | -97.9 | -82.6
Cc1[nH]n(C(N)=S)c(=O)c1N=Nc1cc(C(F)(F)F)ccc1Cl | -1.2 | -2.8 | 3.7 | -10.4 | 2.1 | -5.4
O=C(COc1ccc(Cl)cc1Cl)Nc1cccnc1 | -107.8 | ? | -2.3 | · | 93.8* | ·
CSc1nc(Oc2ccc(F)cc2)c2ccccc2n1 | -17.7 | 0.4 | -2.8 | · | 15.8 | -6.8
Cc1ccc(C(=O)CSc2nnc3ccccn23)c(C)c1 | -11.2 | 33.1* | -3.1 | · | 12.1 | ·
CC(C)(C)C(=O)N1CCN(C(=O)c2ccco2)CC1 | 1.4 | 1.1 | -1.2 | 3.9 | -0.1 | 2.2
C=CCCN(C(C(=O)OC)C(C)C)S(=O)(=O)c1ccccc1Br (stereo not drawn) | -2.7 | 2.9 | -1.7 | -8.6 | 4.0 | 2.9
COc1ccc(C(=O)c2coc3ccc(O)c(CN4CCOCC4)c23)cc1 | -22.3 | 3.0 | 12.5 | 0.1 | 26.1 | 31.0
COc1cc(-c2cc(=O)c3c(C)cc(O)cc3o2)cc(OC)c1OC | -6.6 | 5.1 | 3.5 | · | 1.6 | ·
CCOC(=O)CNC(=O)c1cccnc1 | 1.9 | · | -8.6 | 9.1 | -2.5 | -10.4
O=C(NC(=S)NCCc1ccccc1)C1CCCCC1 | -5.4 | 1.6 | -11.5 | -7.3 | 4.4 | 31.6
COc1ccccc1/C=N/NC(=O)C(=O)Nc1ccccc1OC(F)(F)C(F)F | -6.9 | -1.4 | -3.8 | · | 6.5 | ·
Cc1ccc(C(=O)CSc2nnc(N)s2)c(C)c1 | -82.0 | 13.9 | -34.4 | -2.0 | 87.4* | 60.7*
Cc1cc(NC(=O)CCC2CCCCC2)no1 | -38.7 | · | 3.4 | · | · | 10.4
SMILES | MITF TRPM1 inh | Wnt act | EBV LMP1 NFkB | Statin myotox sup | MITF act | esBAF inh
Clc1cccc2c1Sc1ccccc1CC2N1CCNCC1 (stereo not drawn) | 29.1 | -6.1 | -10.5 | · | -26.4 | ·
Cc1cc(Cl)c2oc(C(=O)N3CCN(c4cccc(C)n4)CC3)c(C)c2c1 | -62.9 | 18.2 | -38.8 | 8.5 | · | 73.6*
COc1ccc(-c2nnc(NC(=O)c3ccc(S(=O)(=O)N4CCCc5ccccc54)cc3)o2)cc1 | 30.4 | · | 48.6* | -28.4 | -30.1 | -6.3
CCC(c1nc2ccccc2c(=O)n1CCN1CCOCC1)N1C(=O)c2ccccc2C1=O (stereo not drawn) | 0.8 | -3.4 | -35.1 | 140.7* | 0.2 | -5.2
COc1ccc(CNC(=O)N(C)C[C@@H]2OCc3ccccc3-c3c(n(C)c4ccccc34)C(=O)N([C@H](C)CO)C[C@@H]2C)cc1 | · | · | · | 8.7 | · | 46.0*
O=C(Cc1ccccc1)N/N=C/c1ccc([N+](=O)[O-])s1 | 67.6* | · | -2.5 | ? | -68.8 | 15.7
CCSc1nnc(Nc2ccc(C)cc2)s1 | -86.2 | · | -14.7 | -2.9 | 88.6* | 82.6*
Cc1nn(CC(=O)NC2CCCC2)c(C)c1[N+](=O)[O-] | -4.7 | 1.5 | 3.7 | 0.3 | 6.4 | -2.9
CC(=O)NCCC(=O)Nc1nc(-c2ccc3ccccc3c2)cs1 | -4.6 | 3.7 | -0.4 | 13.2 | 9.3 | 26.0
